{"source": "the supplement of paper PMC13380429", "data": [{"system": "Vero E6 infected with SARS-CoV-2", "test": "morphology score (similarity to uninfected cells); higher = more like uninfected cells", "conditions": "24 h", "values": [{"smiles": "O=C(O)c1ccc(NC(=O)[C@H](Cc2ccc(O)cc2)NC(=O)c2ccccc2)cc1", "note": "[bentiromide] (10 µM)", "morphology score": 0.211}, {"smiles": "CN(C)CCN(C)CCc1ccc(Cl)c(Cl)c1", "note": "(10 µM)", "morphology score": 0.208}, {"smiles": "Cn1c(COc2ccc(CC3SC(=O)NC3=O)cc2)nc2ccccc2c1=O", "note": "(configuration not stated) [balaglitazone] (10 µM)", "morphology score": -0.114}, {"smiles": "CCn1c(O)nnc1-c1ccc(Cl)cc1", "note": "[5-(4chlorophenyl)-4-ethyl-2,4-dihydro-3H-1,2,4-triazol-3-one] (0.833333 µM)", "morphology score": 0.0166}, {"smiles": "O=c1c(-c2ccccc2)c1-c1ccccc1", "note": "[diphencyprone] (10 µM)", "morphology score": -0.0547}, {"smiles": "COc1ccc(CNC(=O)c2cc(-c3cncc(C)c3)ncc2-c2nccs2)nc1OC", "note": "(10 µM)", "morphology score": -0.0112}, {"smiles": "Cc1ccccc1NC(=N)Nc1ccccc1C", "note": "[ditolylguanidine] (10 µM)", "morphology score": -0.286}, {"smiles": "CC(=O)NC[C@H]1CN(c2ccc(-c3ccc(CNCc4cnn[nH]4)cc3)c(F)c2)C(=O)O1", "note": "[radezolid] (10 µM)", "morphology score": 0.0332}, {"smiles": "C#Cc1cccc(Nc2ncnc3cc4c(cc23)OCCOCCOCCO4)c1", "note": "[icotinib] (0.833333 µM)", "morphology score": -0.00998}]}, {"system": "Vero E6 infected with SARS-CoV-2", "test": "SARS-CoV-2 infection rate relative to infected DMSO; higher = more infection, active = 60 or less", "conditions": "24 h", "values": [{"smiles": "CCCc1cc(=O)[nH]c(=S)[nH]1", "note": "[propylthiouracil] (10 µM)", "SARS-CoV-2 infection rate": "104% (inactive)"}, {"smiles": "COc1cc(F)c(C(C)C)cc1-c1ccc(C(F)(F)F)cc1CN1C(=O)O[C@H](c2cc(C(F)(F)F)cc(C(F)(F)F)c2)[C@@H]1C", "note": "[anacetrapib] (10 µM)", "SARS-CoV-2 infection rate": "106% (inactive)"}, {"smiles": "C[C@@H](C1=C(CCN(C)C)Cc2ccccc21)c1ccccn1", "note": "(racemic) [dimetindene] (10 µM)", "SARS-CoV-2 infection rate": "94.8% (inactive)"}, {"smiles": "Cc1cccc(CN2CCN(C(c3ccccc3)c3ccc(Cl)cc3)CC2)c1", "note": "(configuration not stated) [meclizine] (10 µM)", "SARS-CoV-2 infection rate": "108% (inactive)"}, {"smiles": "COc1cccc(Nc2c(C(N)=O)cnc3c(C)cc(S(=O)(=O)c4cccc(C(=O)N(C)C)c4)cc23)c1", "note": "(10 µM)", "SARS-CoV-2 infection rate": "91% (inactive)"}, {"smiles": "CCOc1cc2ncc(C#N)c(Nc3ccc(OCc4cccc(F)c4)c(Cl)c3)c2cc1NC(=O)/C=C/CN(C)C", "note": "(10 µM)", "SARS-CoV-2 infection rate": "99.5% (inactive)"}, {"smiles": "Nc1nonc1/C(=N/O)Nc1ccc(F)c(Cl)c1", "note": "(10 µM)", "SARS-CoV-2 infection rate": "112% (inactive)"}, {"smiles": "CCCCc1nc(Cl)c(C(=O)O)n1Cc1ccc(-c2ccccc2-c2nn[nH]n2)cc1", "note": "[carboxylosartan] (10 µM)", "SARS-CoV-2 infection rate": "106% (inactive)"}, {"smiles": "CC(O)(CS(=O)(=O)c1ccc(F)cc1)C(=O)Nc1ccc(C#N)c(C(F)(F)F)c1", "note": "(configuration not stated) [bicalutamide] (10 µM)", "SARS-CoV-2 infection rate": "114% (inactive)"}, {"smiles": "C[C@]12C=CC(=O)N[C@@H]1CC[C@@H]1[C@@H]2CC[C@]2(C)[C@@H](C(=O)Nc3cc(C(F)(F)F)ccc3C(F)(F)F)CC[C@@H]12", "note": "[dutasteride] (10 µM)", "SARS-CoV-2 infection rate": "111% (inactive)"}, {"smiles": "O=C(O)c1cn(C2CC2)c2cc(N3CCNCC3)c(F)cc2c1=O", "note": "[ciprofloxacin] (10 µM)", "SARS-CoV-2 infection rate": "106% (inactive)"}, {"smiles": "O=[N+]([O-])c1cc(O)c(O)c([N+](=O)[O-])c1", "note": "(10 µM)", "SARS-CoV-2 infection rate": "101% (inactive)"}, {"smiles": "COc1c2occc2c(OC)c2c(=O)cc(C)oc12", "note": "[khellin] (10 µM)", "SARS-CoV-2 infection rate": "109% (inactive)"}, {"smiles": "CS(=O)(=O)c1ccc([C@@H](O)[C@@H](CF)NC(=O)C(Cl)Cl)cc1", "note": "[florfenicol] (10 µM)", "SARS-CoV-2 infection rate": "96.5% (inactive)"}, {"smiles": "CCC[N+]12[C@H](O)[C@@H](CC)[C@@H]3C[C@H]1[C@@H]1N(C)c4ccccc4[C@]14C[C@H]2[C@@H]3[C@H]4O", "note": "[neo-gilurytmal] (10 µM)", "SARS-CoV-2 infection rate": "116% (inactive)"}, {"smiles": "CCNC(=O)c1noc(-c2cc(C(C)C)c(O)cc2O)c1-c1ccc(CN2CCOCC2)cc1", "note": "(0.833333 µM)", "SARS-CoV-2 infection rate": "94% (inactive)"}, {"smiles": "C[C@]12CCC(=O)C=C1CC[C@@H]1[C@@H]2[C@@H](O)C[C@@]2(C)[C@H]1CC[C@]2(O)C(=O)COC(=O)CCC(=O)O", "note": "[hydrocortisone-hemisuccinate] (10 µM)", "SARS-CoV-2 infection rate": "116% (inactive)"}, {"smiles": "CO[C@H](C(=O)[C@@H](O)[C@@H](C)O)[C@@H]1Cc2cc3cc(O[C@H]4C[C@@H](O[C@H]5C[C@@H](O)[C@H](O)[C@@H](C)O5)[C@@H](O)[C@@H](C)O4)c(C)c(O)c3c(O)c2C(=O)[C@H]1O[C@H]1C[C@@H](O[C@H]2C[C@@H](O[C@H]3C[C@](C)(O)[C@H](O)[C@@H](C)O3)[C@H](O)[C@@H](C)O2)[C@H](O)[C@@H](C)O1", "note": "[plicamycin] (10 µM)", "SARS-CoV-2 infection rate": "104% (inactive)"}]}]}
